Assay outcomes deposited in PubChem BioAssay by National Center for Advancing Translational Sciences (NCATS).
Most compounds without a hit are left out; they make up all but 12% or so of the library.
Sfp inh = inhibitors of Bacillus subtilis Sfp phosphopantetheinyl transferase | Q9F4F7 | Biochemical Sfp PPTase activity, qHTS | Potency, µM, usual class: inhibitors | actives 3.5% (n = 310,000);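 note: the enzyme is Sfp with the accession as filed and its product quenches rhodamine fluorescence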
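Reaction rates are the 30-min fluorescence difference (ex 525, em 598 nm) in wells containing 15 nM Sfp, 5 uM rhodamine-CoA and 12.5 uM BHQ-2-YbbR at pH 7.6 with 10 mM MgCl2.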
HP1b binding inh = HP1-beta chromodomain-methylated histone interaction inhibition | AID 540317 | AlphaScreen HP1-beta / biotin-H3K9me3 peptide binding | actives 0.56% (n = 390,000) | Potency, µM (series often up to 114 µM), actives largely listed as inhibitors | P83916; note: nearly all actives have a fitted effect of over 70% in size
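Compound inhibition of the preformed complex between 50 nM HP1-beta and 50 nM biotinylated H3K9me3 peptide was read by AlphaScreen. Buffer was PBS pH 7.4 with 0.01% Tween-20. Incubations ran 30 min at room temperature, with 10 ug/mL donor/acceptor beads.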
PLK1 PBD block = blocks phosphopeptide binding to human PLK1 polo-box domain. actives 2.8% (n = 360,000). Potency, µM, hits mostly inhibitors. Plk1 PBD binding of FITC phosphopeptide, fluorescence polarization. AID 720504; note: series mostly up to about 57 µM; nearly all actives have a fitted effect of over 65% in size
BAZ2B block = BAZ2B (human) inhibition. AlphaScreen BAZ2B-H3K14Ac peptide displacement. AID 504333. Q9UIF8. actives 4.4% (n = 360,000). Potency, µM (top dose mostly 114 µM), hits mostly inhibitors; note: nearly all actives have a fitted effect of over 60% in size
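Protein-peptide AlphaScreen: BAZ2B 50 nM, b-H3K14Ac 50 nM, 1x PBS pH 7.4 + 0.01% Tween-20. Preincubation 30 min RT; cpd 30 min RT (top 110 uM); beads 20 min RT, light-protected.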
G9a inh = inhibitors of human histone lysine methyltransferase G9a | Q96KQ7 | G9a H3K9 monomethylation, AlphaScreen, 2 h | Potency, µM (highest dose often 102 µM), usual class: inhibitors | actives 8.8% (n = 350,000); note: nearly all actives have a fitted effect of over 75% in size
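Enzyme 20 nM + cpd, 15 min RT; add b-H3K9 pep 500 nM / SAM 20 uM; 2 h RT; anti-H3K9me1 Ab 0.5 ug/mL + SA donor / anti-rabbit acceptor beads 20 ug/mL each, 10 min; AlphaScreen read.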
JMJD2A Tudor inh = inhibitors of human JMJD2A Tudor domain; AlphaScreen JMJD2A-Tudor / H3K4me3 peptide binding; Potency, µM (series often up to 114 µM), usual class: inhibitors; actives 4.4% (n = 390,000); note: nearly all actives have a fitted effect of over 50% in size
Sfp PPTase conf = Sfp phosphopantetheinyl transferase inhibition, confirmation; Sfp PPTase enzymatic assay, qHTS titration; Potency, µM (titrated, usually from 114 µM), usual class: inhibitors; AID 2701; actives 79% (n = 380); shares compounds with Sfp inh
Sfp gel assay = Blocks Sfp PPTase activity, gel read-out. AID 2707. actives 20% (n = 210). purified Sfp, gel-based phosphopantetheinylation read-out. shares compounds with Sfp inh. Potency, µM, actives largely listed as inhibitors;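 active = potency below 100 µM; inconclusive = dose-dependent response but potency above 100 µM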;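 note: potency is an IC50 for inhibitors of Sfp transfer activity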
Of the large screens only hits and unclear results are named; the others gave an inactive call (follow-up assays come after a bar, where shown). Unless noted, calls come from the whole dose curve; as a rule, active = well fitted curve in the direction sought with a large enough effect; inconclusive = small, poorly fitted or top-dose-only effect, or another doubt; inactive = no such curve, though single readings can be large; an effect the other way counts as inactive or inconclusive.

CCc1ccc(CN2CCc3nc(Nc4ccccc4)ncc3C2)cc1	none (no result: Sfp inh, PLK1 PBD block)
CC(C)(C)C#CC(CCc1ccccc1)OS(N)(=O)=O (stereo unspecified)	G9a inh inconclusive (no result: HP1b binding inh, PLK1 PBD block, JMJD2A Tudor inh)
CCOC(=O)c1c(C)n(O)c2ccc(Cl)cc2c1=O	Sfp inh 35µM, G9a inh inconclusive | Sfp PPTase conf 74µM | Sfp gel assay inactive
CCCC(=O)Nc1ccc(-c2csc(NNC(C)=O)n2)cc1	Sfp inh 5µM, PLK1 PBD block inconclusive, G9a inh 35µM | Sfp PPTase conf inconclusive | Sfp gel assay inconclusive
c1ccc(-c2ccc(-c3nc(-c4ccccn4)no3)cc2)cc1	Sfp inh 40µM | Sfp PPTase conf 53µM | Sfp gel assay inactive
Nc1ccc(C(=O)n2c3ccccc3c3ccccc32)cc1	Sfp inh 45µM, G9a inh 8.9µM | Sfp PPTase conf inconclusive
COc1ccc(NC(=S)N(CCC(C)C)C2CCN(C(C)C)CC2)cc1Cl	Sfp inh 4µM, PLK1 PBD block 2.1µM, G9a inh 5µM | Sfp PPTase conf 1.9µM
CCOC(=O)c1c(-c2ccc(C)o2)csc1NC(=O)COC(=O)c1cccs1	Sfp inh 10µM, G9a inh 10µM | Sfp PPTase conf 21µM | Sfp gel assay inconclusive
CC1CN(C(=O)COc2ccc3ccccc3c2Br)CC(C)O1 (stereo unspecified)	none (no result: G9a inh)
O=C(Nc1cccc(Cl)c1)c1ccccc1	none (no result: Sfp inh)
CC(C)c1ccc(Nc2nnc(SCC(=O)Nc3ncc(S(=O)(=O)c4ccc([N+](=O)[O-])cc4)s3)s2)cc1	PLK1 PBD block 42µM, G9a inh 35µM
CCOC(=O)c1ccccc1NC(=O)CSc1nnc(CC)n2c1cc1occc12	BAZ2B block inconclusive (no result: Sfp inh, PLK1 PBD block)
c1cncc(-c2nnc(-c3cccnc3)nn2)c1	Sfp inh 40µM, HP1b binding inh inconclusive, PLK1 PBD block 6.7µM, G9a inh 8.9µM | Sfp PPTase conf 15µM
CCC1CC2(C)NC(=O)c3c(sc4c3CC(C)(C)OC4)N2C1=O (stereo unspecified)	Sfp inh 16µM, HP1b binding inh inconclusive, PLK1 PBD block 12µM, G9a inh 32µM | Sfp PPTase conf 19µM
O=[N+]([O-])c1ccc(N2CCOCC2)cc1O	none
O=C(c1ccc(Cl)cc1)N1CCC(C(=O)N2CCCc3ccccc32)CC1	none
COc1ccc(NC2CCCN(C(=O)c3cc(C)nc4cc(F)ccc34)C2)cc1 (stereo unspecified)	G9a inh inconclusive
Cn1ncc2c(c(SCc3ccc(Cl)cc3Cl)nn2C)c1=O	Sfp inh 25µM, HP1b binding inh inconclusive, PLK1 PBD block 12µM, G9a inh 8.9µM | Sfp PPTase conf 17µM
CCC1=C[C@@H]2CN(C1)Cc1c([nH]c3ccccc13)[C@@](C(=O)OC)(c1cc3c(cc1OC)N(C)[C@H]1[C@@](O)(C(=O)OC)[C@H](OC(C)=O)[C@]4(CC)C=CCN5CC[C@]31[C@@H]54)C2	Sfp inh 14µM (no result: HP1b binding inh, PLK1 PBD block, BAZ2B block, G9a inh, JMJD2A Tudor inh) | Sfp PPTase conf inconclusive | Sfp gel assay 56µM
Nc1cccn2c(-c3ccc(Cl)cc3)cnc12	Sfp inh 16µM, HP1b binding inh inconclusive, PLK1 PBD block 27µM, BAZ2B block 50µM, G9a inh 50µM | Sfp PPTase conf inconclusive | Sfp gel assay inconclusive
Cc1cc(=S)[nH]c(=S)[nH]1	Sfp inh 45µM, PLK1 PBD block inconclusive (no result: G9a inh)
COCCNCC1C(Oc2ccc(Cl)cc2)C(=O)N1c1ccccc1C (stereo unspecified)	none
Cc1ccc(C(C)C)c(OCCN)c1	G9a inh inconclusive
COC(=O)c1c(C)cc(O)cc1O	none (no result: BAZ2B block, G9a inh)
O=C(Nc1ccc([N+](=O)[O-])cc1Cl)c1cc(Br)ccc1O	JMJD2A Tudor inh inconclusive (no result: Sfp inh, PLK1 PBD block, BAZ2B block, G9a inh)
CCCc1ccc(OCC(O)CN2CCN(c3ccccn3)CC2)cc1 (stereo unspecified)	BAZ2B block inconclusive, G9a inh 50µM, JMJD2A Tudor inh inconclusive
